# Experimental data reported in the supplement of paper PMC6555819.
# Legend:
# Test in all cases: PBM binding z-score (relative to random genomic background probes); higher = stronger binding; sequences stand for … in GC…GCGATTGACAGCGTAGAATGAAGG
# [1] = tested on: FXR:RXRa (NR concentration 270 nM, RXRa partner concentration 90 nM)
# In short: (§1)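 The probes on custom Agilent 4×180K protein-binding microarrays were double-stranded, with 34-nt variable regions bearing direct-repeat seeds, single-nucleotide variants, half-site ablations and random human genomic background sequences. Incubation lasted 1 h with ligand-free nuclear receptor dimers in PBS pH 7.4, 2% milk, 0.02% Triton X-100, 1 mM DTT, 0.2 mg/mL BSA and 0.4 mg/ml salmon testes DNA. Antibodies against each partner (one per run) detected bound dimers, and fluorescence scans were regression-normalized. Binding z-scores take the random background probes as reference.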
# [2] = tested on: LXRa:RXRa (NR concentration 270 nM, RXRa partner concentration 90 nM)
# In short: as §1
# [3] = tested on: LXRa homodimer (NR concentration 270 nM)
# In short: as §1
# [4] = tested on: LXRb:RXRa (NR concentration 270 nM, RXRa partner concentration 90 nM)
# In short: as §1
# [5] = tested on: LXRb homodimer (NR concentration 270 nM)
# In short: as §1
# [6] = tested on: PPARa:RXRa (NR concentration 270 nM, RXRa partner concentration 90 nM)
# In short: as §1
# [7] = tested on: PPARg:RXRa (NR concentration 180 nM, RXRa partner concentration 90 nM)
# In short: as §1
# [8] = tested on: PPARg:RXRa 270nM:90nM, anti-RXR (NR concentration 270 nM, RXRa partner concentration 90 nM)
# In short: as §1
# [9] = tested on: PPARg:RXRa 30nM:10nM, anti-RXR (NR concentration 30 nM, RXRa partner concentration 10 nM)
# In short: as §1
# [10] = tested on: PPARg:RXRa 90nM:30nM, anti-RXR (NR concentration 90 nM, RXRa partner concentration 30 nM)
# In short: as §1
# [11] = tested on: PPARg:RXRa DBDmut IVT, anti-RXR (DBD mutation: RXRa K156A/R161A, NR concentration 270 nM, RXRa partner concentration 90 nM)
# In short: as §1
# [12] = tested on: PPARg:RXRa IVT, anti-PPARg (NR concentration 270 nM, RXRa partner concentration 90 nM)
# In short: as §1
# [13] = tested on: PPARg DBDmut:RXRa IVT, anti-PPARg (DBD mutation: PPARg1 K132A/R137A, NR concentration 270 nM, RXRa partner concentration 90 nM)
# In short: as §1
# [14] = tested on: PPARg DBDmut IVT, anti-PPARg (DBD mutation: PPARg1 K132A/R137A, NR concentration 270 nM)
# In short: as §1
# [15] = tested on: PPARg homodimer (NR concentration 180 nM)
# In short: as §1
# [16] = tested on: PXR:RXRa (NR concentration 270 nM, RXRa partner concentration 90 nM)
# In short: as §1
# [17] = tested on: PXR homodimer (NR concentration 270 nM)
# In short: as §1
# [18] = tested on: RARa:RXR (NR concentration 270 nM, RXRa partner concentration 90 nM)
# In short: as §1
# [19] = tested on: RARa homodimer (NR concentration 270 nM)
# In short: as §1
# [20] = tested on: RARb:RXRa (NR concentration 270 nM, RXRa partner concentration 90 nM)
# In short: as §1
Sequence,PBM binding z-score [1],PBM binding z-score [2],PBM binding z-score [3],PBM binding z-score [4],PBM binding z-score [5],PBM binding z-score [6],PBM binding z-score [7],PBM binding z-score [8],PBM binding z-score [9],PBM binding z-score [10],PBM binding z-score [11],PBM binding z-score [12],PBM binding z-score [13],PBM binding z-score [14],PBM binding z-score [15],PBM binding z-score [16],PBM binding z-score [17],PBM binding z-score [18],PBM binding z-score [19],PBM binding z-score [20]
CCTCAGAGGACAACAGGAGGTCAGAGCTGCCAGA,1.05,2.25,2.4,1.34,-0.195,2.09,0.662,0.51,-0.374,-0.163,0.559,0.422,-0.428,-1.85,1.69,2.04,0.295,2.24,0.569,3.46
CTCGAAAGGTCGTGCTCAGGTGAGAATACCAAAC,5.2,3.74,0.081,3.51,0.321,4.86,2.81,3.77,1.19,2.44,0.69,1.89,0.151,0.41,2.63,3.35,0.0262,4.6,0.317,3.93
CGTCCAAAGTCAGAGAGGTCAGTGAATGCCGAGT,1.93,2.04,1.25,1.98,0.362,2.51,0.249,0.942,-0.0025,0.475,0.254,0.644,-0.212,-0.647,1.79,3.05,1.35,2.85,0.862,3.27
CCTTACGGGTCACTCCAGGTTAAAGCATCGGAGT,5.18,7.96,2.58,5.93,0.173,4.59,3.59,4.06,1.02,2.86,2.31,3.73,-0.0185,-0.224,2.3,5.3,0.114,4.1,0.271,3.67
CAAACTATGTCAAAGGTCAAAGTCGAGCCAACCA,6.52,6.3,5.11,5.79,2.93,7.19,11.9,10.2,10.4,11.8,5.12,6.61,1.88,0.733,3.54,5.93,1.52,7.09,2.38,5.1
TCTATAAGTTGATTAGGGCAACCGAAACAGCGGA,0.561,0.285,0.0111,0.135,-0.0997,1.13,0.429,2.02,3.59,2.83,2.11,1.45,0.91,0.949,0.532,0.227,0.561,0.489,0.661,1.13
TCAGACAGGTGAAGGTAACTCAGGTACGCAGTCG,0.942,1.82,-0.0918,1.2,-0.116,1.34,0.719,2.37,3.89,2.98,2.78,1.13,0.341,-0.339,0.564,0.641,0.447,0.878,0.775,1.18
CAAACTCGGTCACCGGAAGGTCAAAGTCCGCATG,4.53,5.04,4.93,3.86,1.28,4.39,3.62,4.26,1.23,3.26,4.82,5.21,0.644,0.562,4.4,4.75,1.84,5.66,1.31,4.61
CGACCAAGGTCAAGGTCAGTGAAAGAGACTCGAA,7.76,5.28,0.72,4.53,0.222,6.07,6.71,6.54,2.6,5.32,3.29,4.75,0.143,-0.162,3.87,4.59,0.777,4.89,1.42,5.78
GCTTGTAGATCACGGTTAAGAAAGACTAAGCTAA,-0.132,-0.33,-0.625,-0.369,-0.584,-0.169,-0.118,-0.0332,-0.114,0.156,2.32,1.04,-0.32,-0.283,0.0431,-0.49,-0.193,-0.247,0.0308,-0.178
ATCTCTAGGTACCAAGTTCAGTGAAAGAGAGGAC,0.701,0.609,0.346,0.651,0.845,0.892,0.678,1.23,0.604,1.03,0.464,0.878,1.07,0.989,0.548,1.42,1.37,0.711,0.57,1.28
ACAGACAGGTGATGAAGGTAAGTCAGGCTATCAT,-0.11,-0.19,-0.349,-0.143,-0.155,0.0808,0.554,-0.245,-0.266,-0.536,0.134,0.289,0.49,-0.485,-0.00799,-0.348,-0.234,-0.203,0.26,0.27
AATACATGGTCATCGTAGGCCAGAGTACGCACAG,0.0777,0.702,0.0647,-0.141,-0.0432,0.289,1.22,0.533,0.2,0.514,0.199,1.21,0.624,0.968,-0.153,0.3,-0.157,0.574,0.339,1.14
TAGCCTAGGTCATGTGGGCCAGTATAGTGTCGGC,4.35,2.97,0.553,1.85,0.185,3.53,2.11,2.75,0.388,1.46,1.81,3.41,-0.502,-0.513,0.832,1.47,-0.447,2.33,-0.278,3.81
TGAATGAGGTTAAGGATCAGGGAACGTGGCGTCG,1.99,1.74,-0.343,1.01,0.386,3.28,3.12,4.57,2.71,4.12,1.6,2.61,0.781,-0.105,0.99,1.08,-0.0179,2.08,0.367,2.03
TTCCCAAGGTGAGCTGAGGTCGTTGATCCAACTC,3.13,1.59,-0.148,0.959,-1.02,1.55,-0.346,0.767,-0.184,0.534,0.471,1.12,-1.17,-1.13,0.0355,4.98,0.698,2,-0.927,1.75
GCTATTAGTTAAAAGGGCAACCGAATGATTCTCG,0.183,0.439,0.409,0.624,-0.5,2.02,1.84,3.45,1.77,3.13,0.433,0.998,0.676,-0.168,1.15,0.537,0.39,0.874,1.2,1.97
TCTCGGAGGACACGGAGGTCAGAGCTTTCCAGAG,1.72,1.54,0.806,1.13,-1.06,2.22,0.548,1.54,1.85,1.75,1.26,1.06,-0.769,-1.39,1,2.45,2.46,2.29,-0.596,3.25
CGAACTAGGTCAGGACAGGACAGTGAAGGATGAT,1.85,0.936,-0.238,0.443,-0.587,3.13,5.98,5.1,2.35,4.11,7.58,7.47,1.64,0.603,0.819,1.25,-0.213,0.766,-0.133,3.44
CCTACTGGGCCATCAGGTCAGTGATATCAACGTT,0.148,0.0376,0.047,0.311,-0.379,1.91,2.01,2.42,0.364,1.92,4.12,4.95,-0.457,0.096,0.501,0.376,-0.631,0.801,-0.59,1.77
ATCGAAAGTTCGACGAGGTGAGTATACACCGTTT,0.939,0.833,-0.161,0.494,0.233,1.18,0.693,0.561,0.0902,0.117,-0.191,0.687,0.332,1.16,0.996,1.42,2.24,1.03,-0.0858,2.32
TCTTGTAGATCAACAGGAGGTTACGAAAGATCGA,0.309,1.28,0.0638,0.991,-0.0897,1.55,0.26,1.65,2.53,1.91,1.67,1.04,0.791,0.725,0.494,0.945,0.0297,1.38,-0.191,0.551
AGTCAAAGTTCAGGACGAGGTAACGGAAAGCACG,3.52,3.93,0.925,1.77,0.134,3.46,4.45,4.88,1.83,3.87,-0.203,2.06,0.787,0.337,2.37,2.66,1.31,2.62,0.344,4.22
ATATGTAGGGTAAGGGTCATTCAGGTTGGTTCGC,4.75,4.47,2.94,4.47,3.06,6.52,11.9,10.3,11.2,12,6.71,7.53,5.99,4.1,6.25,5.47,4.86,5.19,3.71,3.53
AGTCAAAGTTCATCTAGGTAACGTCAGATATGCT,6.97,6.1,5.62,4,1.91,4.87,6.42,6.54,3.63,5.58,1.33,4.32,2.61,1.98,5.02,5.36,7.19,4.41,2.97,4.96
GGAACGAGGGCATTCGAGTTGATTGCATGGCGAT,0.926,1.7,-0.316,0.105,-0.391,1.4,0.653,0.598,-0.244,0.242,2.85,2.45,0.178,-0.205,-0.105,3.88,1.55,1.03,-0.634,1.84
CGAACTAGTTCATTGACAGGACAGTGAATAGTAA,0.24,0.585,0.0589,0.212,-0.317,0.375,0.284,0.0577,-0.0865,-0.122,0.941,0.504,0.647,0.333,0.0581,1.09,0.739,0.372,0.437,1.25
ACTTACGGGTCAACGCGGTTATAGCACGCGTATA,6.63,4.76,0.698,4.08,0.727,5.52,4.9,5.47,1.84,4.14,3.64,4.12,1.26,1.32,1.91,3.92,0.241,4.45,0.802,4.04
